Data reported in PubChem BioAssay.
Activity calls are given as the source filed them.

Legend:
[1] = binders of probe aFSTL3 on microarray, primary screen, stem cell growth factor project, biochemical, small-molecule microarray, fluorescence 635/667 (AID 1064); conditions: higher = more signal;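 note: measures binding of the biotinylated anti-FSTL3 antibody to printed compounds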
[2] = binders from COS7 lysate, DM2A8 probe, primary screen, torsin A project, cell lysate, small-molecule microarray, fluorescence 635/667 (AID 1065); conditions: higher = more signal, COS7 lysate expressing mutant human TOR1A
[3] = binders of probe aFGF2 on microarray, primary screen, stem cell growth factor project, biochemical, small-molecule microarray, fluorescence 635/667 (AID 1067); conditions: higher = more signal;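 note: measures binding of biotinylated aFGF2 protein to printed compounds on slides; z-score merges feature fluorescence and signal-to-noise across triplicate slides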
[4] = binders of probe aFGF10 on microarray, primary screen, stem cell growth factor project, biochemical, small-molecule microarray, fluorescence 635/667 (AID 1071); conditions: higher = more signal;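 note: score merges 667 nm spot intensity and signal to noise from triplicate slides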
[5] = molecular target: Neurogenic locus notch homolog protein 2 (Homo sapiens) (UniProt Q04721); test: Notch2 binders on small-molecule microarrays, primary screen, biochemical, small-molecule microarray, 635 nm fluorescence, stem cell growth factors (AID 1073); conditions: Notch2 binding, higher = more signal
Chain of Neurogenic locus notch homolog protein 2 (Homo sapiens) (Q04721 whole entry, looked up, canonical isoform): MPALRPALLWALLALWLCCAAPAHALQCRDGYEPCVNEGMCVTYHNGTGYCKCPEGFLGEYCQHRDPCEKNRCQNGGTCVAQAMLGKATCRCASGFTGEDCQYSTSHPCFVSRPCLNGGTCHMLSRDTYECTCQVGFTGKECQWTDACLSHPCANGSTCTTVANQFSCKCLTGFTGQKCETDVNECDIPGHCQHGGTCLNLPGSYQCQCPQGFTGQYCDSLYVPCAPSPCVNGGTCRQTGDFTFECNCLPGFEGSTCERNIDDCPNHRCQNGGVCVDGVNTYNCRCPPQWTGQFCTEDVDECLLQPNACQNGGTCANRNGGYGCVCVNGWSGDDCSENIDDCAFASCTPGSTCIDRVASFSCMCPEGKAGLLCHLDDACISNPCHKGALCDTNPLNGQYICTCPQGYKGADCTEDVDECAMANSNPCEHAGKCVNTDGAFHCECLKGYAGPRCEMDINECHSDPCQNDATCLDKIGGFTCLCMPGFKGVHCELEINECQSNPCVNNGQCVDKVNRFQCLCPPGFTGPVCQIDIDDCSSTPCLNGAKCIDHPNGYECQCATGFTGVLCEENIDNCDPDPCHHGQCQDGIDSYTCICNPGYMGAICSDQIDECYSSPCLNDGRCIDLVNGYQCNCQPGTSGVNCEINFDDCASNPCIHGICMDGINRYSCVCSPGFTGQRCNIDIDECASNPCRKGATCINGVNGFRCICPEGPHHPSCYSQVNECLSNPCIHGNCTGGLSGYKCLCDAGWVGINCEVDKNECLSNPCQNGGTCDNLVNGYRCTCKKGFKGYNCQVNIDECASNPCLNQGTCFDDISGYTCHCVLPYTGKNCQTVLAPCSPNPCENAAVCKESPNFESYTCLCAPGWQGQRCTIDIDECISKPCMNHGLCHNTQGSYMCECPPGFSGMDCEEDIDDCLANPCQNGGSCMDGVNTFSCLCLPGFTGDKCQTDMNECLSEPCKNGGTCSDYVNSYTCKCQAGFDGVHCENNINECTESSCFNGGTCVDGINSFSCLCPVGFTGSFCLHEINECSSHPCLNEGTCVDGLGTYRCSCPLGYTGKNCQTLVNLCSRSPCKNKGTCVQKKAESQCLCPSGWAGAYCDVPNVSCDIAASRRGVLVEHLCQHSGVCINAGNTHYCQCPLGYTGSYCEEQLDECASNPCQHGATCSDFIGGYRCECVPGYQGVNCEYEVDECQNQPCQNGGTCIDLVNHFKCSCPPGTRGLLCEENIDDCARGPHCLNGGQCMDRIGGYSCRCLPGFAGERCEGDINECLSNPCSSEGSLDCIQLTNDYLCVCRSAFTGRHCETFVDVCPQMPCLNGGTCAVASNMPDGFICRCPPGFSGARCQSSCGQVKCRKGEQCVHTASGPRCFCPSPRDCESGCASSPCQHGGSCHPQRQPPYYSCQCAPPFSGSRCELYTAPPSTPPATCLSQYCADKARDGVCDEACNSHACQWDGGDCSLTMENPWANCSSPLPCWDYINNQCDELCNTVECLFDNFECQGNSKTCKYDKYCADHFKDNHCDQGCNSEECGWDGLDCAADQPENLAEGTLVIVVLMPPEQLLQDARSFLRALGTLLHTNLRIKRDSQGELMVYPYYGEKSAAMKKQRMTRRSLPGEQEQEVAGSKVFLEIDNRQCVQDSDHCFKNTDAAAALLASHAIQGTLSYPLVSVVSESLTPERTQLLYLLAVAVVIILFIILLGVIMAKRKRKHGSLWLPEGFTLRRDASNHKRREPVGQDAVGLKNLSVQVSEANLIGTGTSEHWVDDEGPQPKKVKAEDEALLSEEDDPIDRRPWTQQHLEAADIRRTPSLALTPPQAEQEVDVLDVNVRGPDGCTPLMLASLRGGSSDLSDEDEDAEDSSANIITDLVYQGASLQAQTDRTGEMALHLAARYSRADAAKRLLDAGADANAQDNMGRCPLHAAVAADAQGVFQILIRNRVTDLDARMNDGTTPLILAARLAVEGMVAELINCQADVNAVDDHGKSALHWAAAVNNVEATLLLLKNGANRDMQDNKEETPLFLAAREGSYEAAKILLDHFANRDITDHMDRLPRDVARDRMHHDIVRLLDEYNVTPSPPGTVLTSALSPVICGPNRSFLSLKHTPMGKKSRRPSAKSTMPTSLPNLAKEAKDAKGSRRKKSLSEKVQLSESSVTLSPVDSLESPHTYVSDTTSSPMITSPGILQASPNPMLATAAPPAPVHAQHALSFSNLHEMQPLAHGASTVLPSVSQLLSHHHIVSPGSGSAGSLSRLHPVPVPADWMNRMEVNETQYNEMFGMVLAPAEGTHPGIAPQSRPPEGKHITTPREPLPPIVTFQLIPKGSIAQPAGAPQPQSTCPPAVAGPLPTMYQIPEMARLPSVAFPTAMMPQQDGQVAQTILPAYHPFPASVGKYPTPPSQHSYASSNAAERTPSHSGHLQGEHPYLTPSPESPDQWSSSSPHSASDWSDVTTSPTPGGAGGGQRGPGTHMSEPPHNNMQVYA

[6] = molecular target: Pro-neuregulin-1, membrane-bound isoform (Homo sapiens) (UniProt Q02297); test: NRG1 binders on small-molecule microarrays, primary screen, psychiatric disease protein project, biochemical, small-molecule microarray, fluorescence 635/667 (AID 1075); conditions: NRG1 binding, 635 nm fluorescence, higher = more signal;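 note: score combines 667 nm spot fluorescence with signal to noise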
Chain of Pro-neuregulin-1, membrane-bound isoform (Homo sapiens) (Q02297 whole entry, looked up, the tested form may be a part, canonical isoform): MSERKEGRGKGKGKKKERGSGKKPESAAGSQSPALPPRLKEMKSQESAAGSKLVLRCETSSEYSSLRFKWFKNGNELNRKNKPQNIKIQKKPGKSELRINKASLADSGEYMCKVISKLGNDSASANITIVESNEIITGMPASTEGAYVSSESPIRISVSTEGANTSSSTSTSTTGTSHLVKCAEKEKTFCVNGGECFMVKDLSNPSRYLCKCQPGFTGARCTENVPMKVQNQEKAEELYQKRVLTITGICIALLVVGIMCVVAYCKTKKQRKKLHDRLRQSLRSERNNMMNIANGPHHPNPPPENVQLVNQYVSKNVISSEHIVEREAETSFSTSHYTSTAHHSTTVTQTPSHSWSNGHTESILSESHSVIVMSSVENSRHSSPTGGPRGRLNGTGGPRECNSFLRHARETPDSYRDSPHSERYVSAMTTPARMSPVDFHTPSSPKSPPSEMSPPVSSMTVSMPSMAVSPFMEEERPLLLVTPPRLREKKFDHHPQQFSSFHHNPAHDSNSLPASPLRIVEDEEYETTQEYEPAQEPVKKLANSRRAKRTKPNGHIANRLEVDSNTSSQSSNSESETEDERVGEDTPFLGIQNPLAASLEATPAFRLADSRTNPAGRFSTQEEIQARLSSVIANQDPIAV

[7] = test system: Neuregulin-1 EGF-like domain; test: binders of neuregulin-1 EGF-like domain, primary screen, biochemical, small-molecule microarray, 635 nm fluorescence (AID 1081); conditions: small-molecule microarray binding, higher = more signal;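 note: binding of the protein to compounds printed on small-molecule microarray slides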
[8] = FRG1 promoter luciferase signal modulators, primary screen, FRG1 inhibition for FSHD, cell-based, C2C12 myotubes, firefly/Renilla luciferase, luminescence (AID 1084); conditions: higher = more signal, called active from +8 up or from −8 down
[9] = binders of probe aFST on microarray, primary screen, stem cell growth factor project, biochemical, small-molecule microarray, fluorescence 635/667 (AID 1086); conditions: higher = more signal;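 note: score merges 667 nm fluorescence with signal-to-noise of each printed compound spot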
[10] = binders of probe aHhip on microarray, primary screen, stem cell growth factor project, biochemical, small-molecule microarray, fluorescence 635/667 (AID 1087); conditions: higher = more signal;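 note: score merges spot fluorescence at 667nm with spot signal to noise ratio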
[11] = test system: PRMT1 (protein arginine N-methyltransferase 1); test: PRMT1 binders on small-molecule microarrays, primary screen, biochemical, small-molecule microarray, 635 nm fluorescence (AID 1088); conditions: small-molecule microarray binding, higher = more signal;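 note: binding of Prmt1 protein to compounds spotted on small-molecule microarray slides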
[12] = yeast growth modulation, basal conditions, primary screen, YJM789 clinical isolate, OD600, 24 h (AID 1089);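 note: growth of clinical yeast isolate S. cerevisiae YJM 789 seeded 1000 cells per well; test concentration not given here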; conditions: S. cerevisiae YJM789 growth, higher = more signal, called active from +8 up or from −8 down
[13] = fission yeast growth modulation, primary screen, strain 972, OD600, 24 h, no modulator (AID 1090);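 note: basal condition with compound alone and no growth modifier present; test concentration not given here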; conditions: S. pombe 972 growth, higher = more signal, called active from +8 up or from −8 down
[14] = S. cerevisiae growth modulation with rapamycin, primary screen, strain BY4716, OD600, 96 h (AID 1091); conditions: higher = more signal, called active from +8 up or from −8 down; note: test concentration not given here
[15] = molecular target: Torsin-1A-interacting protein 2 (Homo sapiens) (UniProt Q8NFQ8); test: LULL1 binders on small-molecule microarray, primary screen, cell lysate, human LULL1 lysate, 635/667 nm fluorescence (AID 1092); conditions: hLULL1 lysate binding, 635 nm fluorescence, higher = more signal;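 note: probe is lysate of COS7 cells overexpressing human LULL1; score merges per-feature 667 nm fluorescence with signal-to-noise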
Chain of Torsin-1A-interacting protein 2 (Homo sapiens) (Q8NFQ8 whole entry, looked up): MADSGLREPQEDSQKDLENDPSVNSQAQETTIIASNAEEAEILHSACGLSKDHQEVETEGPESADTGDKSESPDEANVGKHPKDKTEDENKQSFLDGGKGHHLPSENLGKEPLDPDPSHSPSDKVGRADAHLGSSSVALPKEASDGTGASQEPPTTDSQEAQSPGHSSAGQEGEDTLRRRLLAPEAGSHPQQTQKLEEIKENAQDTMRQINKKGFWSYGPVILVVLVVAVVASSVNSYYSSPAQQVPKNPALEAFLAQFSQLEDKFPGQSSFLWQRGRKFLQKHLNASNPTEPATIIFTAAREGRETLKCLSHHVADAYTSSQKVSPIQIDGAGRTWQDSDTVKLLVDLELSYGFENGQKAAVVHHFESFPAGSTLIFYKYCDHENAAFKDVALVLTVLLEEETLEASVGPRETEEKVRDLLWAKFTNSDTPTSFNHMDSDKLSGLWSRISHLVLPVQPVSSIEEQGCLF

[16] = E. coli growth modulation, two-sided OD650, primary screen, E. coli filamentation project, strain DRC41, 24 h (AID 1093); conditions: OD650, 24 h, higher = more signal, called active from +8 up or from −8 down;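 note: MC1000 strain lacking acrAB efflux and sulA so SOS filamentation is blocked; test concentration not given here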
[17] = small-molecule microarray binders of probe aLefty2, primary screen, biochemical, biotinylated probe, 635/667 nm fluorescence (AID 1094); conditions: higher = more signal;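 note: score merges spot fluorescence near 667 nm with spot signal-to-noise ratio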
[18] = test system: Noggin (protein binding on small-molecule microarray); test: Noggin binders on small-molecule microarray, primary screen, biochemical, 635/667 nm fluorescence (AID 1095); conditions: 635 nm fluorescence, higher = more signal;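 note: score merges 667 nm feature fluorescence with signal to noise over triplicate slides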
[19] = molecular target: Neurogenic locus notch homolog protein 3 (Homo sapiens) (UniProt Q9UM47); test: NOTCH3 binders on small-molecule microarray, primary screen, biochemical, 635/667 nm fluorescence (AID 1096); conditions: NOTCH3 binding, 635 nm fluorescence, higher = more signal
[20] = small-molecule microarray binders of probe aEGFR, primary screen, biochemical, biotinylated probe, 635/667 nm fluorescence (AID 1097); conditions: higher = more signal;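 note: probe is a biotinylated anti-EGFR antibody binding compounds printed on slides; score combines fluorescence near 667 nm and signal to noise of each spot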

## COCCOC(=O)N1C(=O)[C@@]2(c3cc(C#CC4(O)CCCCCC4)ccc31)[C@H](C(=O)Nc1nc3ccccc3s1)[C@H]1C(=O)O[C@H](c3ccccc3)[C@H](c3ccccc3)N1[C@@H]2c1ccccc1OCCO
[1]
  composite z-score: 0.184
[2]
  composite z-score: 1.29
[3]
  composite z-score: -0.0503
[4]
  composite z-score: 0.94
[5]
  composite z-score: 1
[6]
  composite z-score: 1.54
[7]
  composite z-score: 1.29
[8]
  z-score: 1.86 (inactive)
[9]
  composite z-score: 0.461
[10]
  composite z-score: -0.0618
[11]
  composite z-score: 1.55
[12]
  z-score: 0.976 (inactive)
[13]
  z-score: 0.249 (inactive)
[14]
  z-score: 2.12 (inactive)
[15]
  composite z-score: 2.89
[16]
  z-score: 1.26 (inactive)
[17]
  composite z-score: -0.0575
[18]
  composite z-score: 1.38
[19]
  composite z-score: 1.11
[20]
  composite z-score: 0.0857

## COC(=O)[C@@]1(Cc2ccccc2)[C@H]2c3cc(C(=O)N(C)C)n(Cc4ccc(OC)c(OC)c4)c3C[C@H]2CN1C(=O)c1ccccc1
[1]
  composite z-score: 0.396
[2]
  composite z-score: 0.517
[3]
  composite z-score: 0.487
[4]
  composite z-score: 1.23
[5]
  composite z-score: 1.83
[6]
  composite z-score: 1.62
[7]
  composite z-score: 1.34
[8]
  z-score: 0.115 (inactive)
[9]
  composite z-score: 1.28
[10]
  composite z-score: 0.66
[11]
  composite z-score: 0.42
[12]
  z-score: -0.257 (inactive)
[13]
  z-score: 0.836 (inactive)
[14]
  z-score: 0.534 (inactive)
[15]
  composite z-score: 3.53
[16]
  z-score: -0.793 (inactive)
[17]
  composite z-score: 0.728
[18]
  composite z-score: 0.0998
[19]
  composite z-score: 1.03
[20]
  composite z-score: 0.426

## C=CC[C@]12N=C(c3ccc(OCCCO)cc3)O[C@H]1c1ccccc1N(CCS(=O)(=O)c1ccccc1)C2=O
[1]
  composite z-score: 0.288
[2]
  composite z-score: -0.312
[3]
  composite z-score: 0.0124
[4]
  composite z-score: -0.0268
[5]
  composite z-score: 1.07
[6]
  composite z-score: 1.13
[7]
  composite z-score: 1.32
[8]
  z-score: -3.1 (inactive)
[9]
  composite z-score: 0.0964
[10]
  composite z-score: -0.3
[11]
  composite z-score: 1.49
[12]
  z-score: -1.07 (inactive)
[13]
  z-score: -1.51 (inactive)
[14]
  z-score: 0.811 (inactive)
[15]
  composite z-score: 2.14
[16]
  z-score: 1.02 (inactive)
[17]
  composite z-score: 0.0561
[18]
  composite z-score: 0.698
[19]
  composite z-score: 1.07
[20]
  composite z-score: -0.0828

## CC1CC/C=C\[C@H]2OC34C=CCN(c5ccc6ccccc6c5)C(=O)[C@H]3N(CCO)C(=O)[C@@H]4C2C(=O)O1 (stereo not given in full)
[1]
  composite z-score: -0.17
[2]
  composite z-score: 0.122
[3]
  composite z-score: -0.0996
[4]
  composite z-score: 0.0867
[5]
  composite z-score: -1.18
[6]
  composite z-score: -0.378
[7]
  composite z-score: 0.868
[8]
  z-score: 0.571 (inactive)
[9]
  composite z-score: -0.358
[10]
  composite z-score: 1.74
[11]
  composite z-score: 0.229
[12]
  z-score: -0.646 (inactive)
[13]
  z-score: -1.4 (inactive)
[14]
  z-score: -0.764 (inactive)
[15]
  composite z-score: 2.07
[16]
  z-score: 0.764 (inactive)
[17]
  composite z-score: 0.314
[18]
  composite z-score: -1.11
[19]
  composite z-score: 0.521
[20]
  composite z-score: -0.123

## C=CC[C@]1(C(=O)N2CCOCC2)N=C(c2ccc(OCCCO)cc2)O[C@H]1c1ccccc1N=[N+]=[N-]
[1]
  composite z-score: -0.0247
[2]
  composite z-score: 0.572
[3]
  composite z-score: 0.102
[4]
  composite z-score: 0.642
[5]
  composite z-score: 1.24
[6]
  composite z-score: 1.8
[7]
  composite z-score: 1.25
[8]
  z-score: -0.322 (inactive)
[9]
  composite z-score: 1.2
[10]
  composite z-score: 0.0596
[11]
  composite z-score: 1.54
[12]
  z-score: -0.0233 (inactive)
[13]
  z-score: -1.22 (inactive)
[14]
  z-score: 0.206 (inactive)
[15]
  composite z-score: 3.45
[16]
  z-score: 0.734 (inactive)
[17]
  composite z-score: 0.405
[18]
  composite z-score: 0.752
[19]
  composite z-score: 1.11
[20]
  composite z-score: -0.0406

## C=CCNC(=O)[C@H]1[C@@H]2C(=O)O[C@@H](c3ccccc3)[C@@H](c3ccccc3)N2[C@@H](c2ccc(OCCO)cc2)[C@]12C(=O)Nc1ccc(C#CCC(C(=O)OC)C(=O)OC)cc12
[1]
  composite z-score: -0.378
[2]
  composite z-score: 0.632
[3]
  composite z-score: 0.0501
[4]
  composite z-score: 0.441
[5]
  composite z-score: 1.17
[6]
  composite z-score: 1.17
[7]
  composite z-score: 1.18
[8]
  z-score: 0.0693 (inactive)
[9]
  composite z-score: 0.452
[10]
  composite z-score: 0.0373
[11]
  composite z-score: 1.56
[12]
  z-score: 1.63 (inactive)
[13]
  z-score: 1.79 (inactive)
[14]
  z-score: 5.79 (inactive)
[15]
  composite z-score: 2.74
[16]
  z-score: 0.0251 (inactive)
[17]
  composite z-score: 0.187
[18]
  composite z-score: 0.608
[19]
  composite z-score: 1.08
[20]
  composite z-score: -0.004

## COC(=O)[C@]1(CCC(=O)OC(C)(C)C)N=C(c2ccc(OCCCO)cc2)O[C@@H]1c1ccccc1
[1]
  composite z-score: 1.11
[2]
  composite z-score: -0.522
[3]
  composite z-score: 0.0679
[4]
  composite z-score: -0.87
[5]
  composite z-score: -0.668
[6]
  composite z-score: 0.791
[7]
  composite z-score: 1.14
[8]
  z-score: -2.62 (inactive)
[9]
  composite z-score: -0.159
[10]
  composite z-score: -0.233
[11]
  composite z-score: 1.14
[12]
  z-score: -0.401 (inactive)
[13]
  z-score: -1.72 (inactive)
[14]
  z-score: 1.97 (inactive)
[15]
  composite z-score: 1.4
[16]
  z-score: 2.85 (inactive)
[17]
  composite z-score: 0.289
[18]
  composite z-score: -0.499
[19]
  composite z-score: 0.0628
[20]
  composite z-score: -0.0689

## [N-]=[N+]=Nc1ccccc1[C@H]1OC(c2ccc(OCCCO)cc2)=N[C@@]1(Cc1ccccc1)C(=O)N1CCOCC1
[1]
  composite z-score: 0.875
[2]
  composite z-score: 0.992
[3]
  composite z-score: 0.184
[4]
  composite z-score: 0.698
[5]
  composite z-score: 1.57
[6]
  composite z-score: 1.84
[7]
  composite z-score: 1.22
[8]
  z-score: -1.6 (inactive)
[9]
  composite z-score: 1.52
[10]
  composite z-score: 0.0873
[11]
  composite z-score: 1.46
[12]
  z-score: -1.44 (inactive)
[13]
  z-score: -1.02 (inactive)
[14]
  z-score: 1.91 (inactive)
[15]
  composite z-score: 3.23
[16]
  z-score: 0.551 (inactive)
[17]
  composite z-score: 0.275
[18]
  composite z-score: 0.449
[19]
  composite z-score: 1.15
[20]
  composite z-score: 0.0881

## O=C(NC1CC1)[C@@H]1c2ccccc2C(=O)N(Cc2cc(F)cc(C(F)(F)F)c2)[C@H]1c1ccc(CO)cc1
[1]
  composite z-score: 0.388
[2]
  composite z-score: 0.195
[3]
  composite z-score: -0.172
[4]
  composite z-score: 0.327
[5]
  composite z-score: -0.697
[6]
  composite z-score: -0.13
[7]
  composite z-score: 1.04
[8]
  z-score: -0.594 (inactive)
[9]
  composite z-score: 0.254
[10]
  composite z-score: -0.194
[11]
  composite z-score: 1.35
[12]
  z-score: -1.02 (inactive)
[13]
  z-score: -1.15 (inactive)
[14]
  z-score: -0.926 (inactive)
[15]
  composite z-score: 2.85
[16]
  z-score: -0.213 (inactive)
[17]
  composite z-score: 0.0351
[18]
  composite z-score: 0.235
[19]
  composite z-score: -0.418
[20]
  composite z-score: -0.177

## CO[C@H]1O[C@H](CO)[C@@H](OC(=O)Nc2ccc(Oc3ccccc3)cc2)[C@H](OC(=O)Nc2ccc3c(c2)OCO3)[C@@H]1OC(=O)Nc1ccc2c(c1)OCO2
[1]
  composite z-score: 0.154
[2]
  composite z-score: 0.333
[3]
  composite z-score: -0.0493
[4]
  composite z-score: 1.22
[5]
  composite z-score: 1.55
[6]
  composite z-score: 0.516
[7]
  composite z-score: 1.09
[8]
  z-score: -0.0746 (inactive)
[9]
  composite z-score: 0.8
[10]
  composite z-score: 0.28
[11]
  composite z-score: 1.53
[12]
  z-score: 2.21 (inactive)
[13]
  z-score: 1.22 (inactive)
[14]
  z-score: 8.57 (active)
[15]
  composite z-score: 3.04
[16]
  z-score: 1.36 (inactive)
[17]
  composite z-score: 0.237
[18]
  composite z-score: 0.866
[19]
  composite z-score: 1.07
[20]
  composite z-score: 0.367
